Experimental data as given in PubChem BioAssay (NCI).
The panel holds about 79,000 compounds, 15% with a hit somewhere; the sample as a whole holds those more often. No stated cut-off is given here; in the data, active means growth inhibition above about 70%; inactive means the rest.

Tests used:
[1] = NCI Yeast Anticancer Drug Screen. Data for the rad50 strain (AID 155);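 further: 0% = growth of vehicle-only cultures of the same strain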; settings: S. cerevisiae rad50 strain growth inhibition; at 50.0 µM; active compounds read high
How it was run: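 Cells are treated with compound, grown, and their growth is then scored against vehicle-only cultures of the same repair-deficient yeast strain.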

[2] = NCI Yeast Anticancer Drug Screen. Data for the mec2-1 strain (AID 157); settings: S. cerevisiae mec2-1 strain, at 50.0 µM, active compounds read high
How it was run: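 Strain: mec2-1 (DNA repair/cell cycle alteration). Compound exposure, then growth measured; inhibition expressed relative to vehicle.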

[3] = NCI Yeast Anticancer Drug Screen. Data for the sgs1 mgt1 strain (AID 161);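 further: 0% = growth of cultures given vehicle only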; settings: S. cerevisiae sgs1 mgt1 strain, at 50.0 µM, active compounds read high
How it was run: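 Read-out: growth inhibition vs vehicle controls. Cells: mutant yeast strain deficient in DNA damage repair.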

[4] = NCI Yeast Anticancer Drug Screen. Data for the cln2 rad14 strain (AID 165);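 further: 0% = growth equal to vehicle treated cultures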; settings: S. cerevisiae cln2 rad14 strain, at 50.0 µM, active compounds read high
How it was run: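 Compounds are applied to the cln2 rad14 yeast strain, and growth is then compared with that of vehicle-treated cultures to give inhibition.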

[5] = NCI Yeast Anticancer Drug Screen. Data for the bub3 strain (AID 167); settings: S. cerevisiae bub3 mutant strain, at 50.0 µM, active compounds read high
How it was run: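 Part of a panel of yeast mutants defective in DNA damage repair or cell cycle regulation. Each strain is grown with compound, and inhibition is calculated relative to solvent-treated cultures.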

[6] = NCI Yeast Anticancer Drug Screen. Data for the mlh1 rad18 strain (AID 175); settings: S. cerevisiae mlh1 rad18 strain growth inhibition; at 50.0 µM; active compounds read high
How it was run: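 Read-out is yeast growth inhibition, calculated against vehicle-only controls. The compound was applied to a strain engineered with DNA damage repair alterations.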

Measured: growth inhibition

O=C1CC2COc3ccccc3C2=NN1c1ccccc1 (stereo not given)
inactive: [1] 13.6% | [2] 4.3% | [3] 4.7% | [4] 1.35% | [5] -4.15% | [6] 10.2%

CC(=O)c1ccc2ccc3ccccc3c2c1
inactive: [1] 15.2% | [2] -0.6% | [3] 18.6% | [4] -31.1% | [5] 1.15% | [6] 11.8%

COc1cc(C(c2cc3c(cc2O)OCO3)N2CCCC2)cc(OC)c1OC (stereo not given)
inactive: [1] -13.2% | [2] 17.9% | [3] -13.9% | [4] 13% | [5] -5.3% | [6] -7.85%

COc1ccc(C2CC2c2ccc(C#N)cc2)cc1 (stereo not given)
inactive: [1] 7.05% | [2] -6.4% | [3] -1% | [4] -40.6% | [5] 6.25% | [6] -22.8%

COc1ccc(CCc2nccn2C)cc1OC
inactive: [1] -69.3% | [2] -54.9% | [3] -34.7% | [4] -16.4% | [5] -7.95% | [6] -32.2%

CC1(c2ccc(Cl)cc2)NC(=O)N(CC(=O)Nc2ccccc2)C1=O (stereo not given)
inactive: [1] 7.1% | [2] 13.9% | [3] 2.65% | [4] -7.95% | [5] -12.1% | [6] 14.2%

COC1(C)O[C@@]2(C)c3ccccc3C(=O)[C@@]2(c2ccccc2)O1 (stereo not given in full)
inactive: [1] -3.35% | [2] -0.05% | [3] 13.1% | [4] -11.5% | [5] 5.4% | [6] 18.5%

CCC(=O)C1C(=O)CC(=O)C(C)C1c1ccccc1OC (stereo not given)
inactive: [1] -14.8% | [2] -6.6% | [3] 4.5% | [4] 38.5% | [5] 27.8% | [6] 10.4%

COc1cc(C(=O)C/C(CCC(=O)Nc2ccccc2[N+](=O)[O-])=N\NC(=O)CC#N)ccc1O
inactive: [1] -25.9% | [2] -20.8% | [3] -36.7% | [4] -11.4% | [5] -11.6% | [6] -31.4%

CC=NC(C)(C)C
inactive: [1] -7.25% | [2] -9.15% | [3] -12.3% | [4] -11.8% | [5] 3.3% | [6] -18.9%

NC(N)=NC(N)=Nc1ccccc1Br
inactive: [1] -20.9% | [2] -19.5% | [3] -4.4% | [4] -26.1% | [5] 7.05% | [6] -3.85%

O/N=C1\CCCC\C1=N/O.O/N=C1\CCCC\C1=N/O.[Pt]
inactive: [1] 34.8% | [2] -0.8% | [3] 8.05% | [4] 19.3% | [5] -1.75% | [6] 8.05%

CCOC(=O)c1cnc2cc3c(cc2c1Nc1cccc(C)c1)OCO3
inactive: [1] -9.9% | [2] -5% | [3] -5.85% | [4] -57.8% | [5] -1.45% | [6] -6%

OC(CNc1ccccn1)c1ccccc1 (stereo not given)
inactive: [1] -3.9% | [2] -44.6% | [3] -35.6% | [4] 29.2% | [5] -33.8% | [6] 16.2%

CCCCNS(=O)(=O)c1ccc(-c2ccc3c(c2)-c2ccc(S(=O)(=O)NCCCC)cc2S3(=O)=O)cc1
inactive: [1] 28.3% | [2] 7.05% | [3] 1.5% | [4] -33.2% | [5] 20.1% | [6] 9.7%

OC(COc1ccccc1)COc1ccccc1
inactive: [1] 1.35% | [2] 2.45% | [3] 16.4% | [4] -18.7% | [5] 8.1% | [6] 3.1%

CC(=O)Nc1ccc(C2C(C(=O)Nc3ccccc3)=C(C)NC(C)=C2C(=O)Nc2ccccc2)cc1
inactive: [1] 17.1% | [2] -2.6% | [3] 12.7% | [4] 11.2% | [5] 32.5% | [6] -2.2%

OC1CC2CCCCC2CC1Cl (stereo not given)
inactive: [1] 6.15% | [2] 1.35% | [3] 0.7% | [4] -16.6% | [5] -19.1% | [6] 5.5%

Oc1ccc2ccccc2c1/C=N\Sc1ccc(Br)cc1
inactive: [1] 35.1% | [2] 37.5% | [3] 64.2% | [4] 28.5% | [5] 32.2% | [6] 49.5%

Cc1ccc(S(=O)(=O)/C(C#N)=C/NC(=S)Nc2ccc(S(N)(=O)=O)cc2)cc1
inactive: [1] 12.5% | [2] -21.2% | [3] -4.1% | [4] -6.85% | [5] -10.7% | [6] -10.9%
